Results filed as inconclusive are left out. A number with no mark means an inactive call. Activity calls are given as the source filed them.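 How the source made its calls, unless noted: active means viability at or below 27.92% in each of two runs, the all-compound median minus 4 SD; inconclusive means no clear call, values can overlap the other calls; inactive means the rest.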
Assay: growth suppression of beta-catenin knockout HCT116, pilot screen, human colon tumor cells (AID 823;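 active means cell viability at or below a set limit in both duplicate runs, the limit being the all-compound median minus 4 SD, cut at about 23% in these data, passing the limit was not always enough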;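 further: 0% = wells killed by 20 µM Hyamine and 100% = untreated DMSO cell wells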)
Details: CellTiter-Glo, 60 h, at 10 µM, stronger effect = lower value
Compound `O=c1cccc2n1CC1CC2CN(Cc2ccc3c(c2)OCO3)C1` (stereo not drawn) has a viability of 98.1%. For `O=C(Nc1ccccc1OC(=O)N1CCCCC1)N1CCCCC1`, the viability was 97.4%. For `CCOC(=O)c1c(C)n(Cc2ccco2)c2ccc(OC)cc12`, the viability was 84.4%. Compound `Cc1cc(Br)ccc1N1C(=O)CC(=O)NC1=O` has a viability of 93.4%. In the case of `O=C(O)C1CN2CCC1CC2` (stereo not drawn), the viability is reported as 96.2%. `O=C(Cc1ccccc1)Oc1cccc(N2C(=O)CCC2=O)c1` showed a viability of 101%. For `CCOc1ccc(-n2c(CC)nc3ccccc3c2=O)cc1`, the viability was 88%. With `CCOc1ccccc1C1SCC(=O)Nc2c1c(=O)[nH]n2C(CC)CC` (stereo not drawn) the viability was 93.5%. `C=Cn1ccnc1P(=S)(c1ccn(C)c1)c1nccn1C=C` gave a viability of 100%. For `O=c1cccc2n1CC1CC2CN(C(c2ccccc2)c2sc3ncnn3c2O)C1` (stereo not drawn), the viability was 93.8%. For `O=c1c2ccccc2nc(-c2cccs2)n1-c1cnccn1`, the viability was 99.7%. Compound `C=Cn1ccnc1P(=S)(c1c(C)nn(-c2ccccc2)c1C)c1nccn1C=C` has a viability of 93.8%. Compound `O=C(CN1CC(c2ccccc2)CC1=O)Nc1ccc(F)cc1` (stereo not drawn) has a viability of 101%. In the case of `Cc1ccnc(-n2c(C)nc3ccccc3c2=O)c1`, the viability is reported as 90.8%. In the case of `CCCCCn1c(=O)c(C(=O)Nc2ccncc2)c(O)c2ccccc21`, the viability is reported as 13.2% (active). `C=Cn1ccnc1P(=S)(c1cc(N(CC)CC)ns1)c1nccn1C=C` showed a viability of 92.1%. Compound `O=C1CC(=O)N(c2ccc(Cl)cc2Cl)C(=O)N1` has a viability of 93.2%. `COc1ccc(CC2C(=O)NC(=O)N(c3ccccc3)C2=O)c(OC)c1` (stereo not drawn) gave a viability of 89.6%. Work on `O=C(c1ccc2c(c1)OCO2)N1CCC2(CC1)OCCO2` yielded a viability of 102%. With `CCOC(=O)C1SC2(C(F)(F)C(F)F)CC1(O)c1c(c(OC)c3occc3c1OC)O2` (stereo not drawn) the viability was 98.4%. Work on `CN1CC=C(c2c[nH]c3ccccc23)CC1` yielded a viability of 92%. `CC12CN3CC(C)(CN(C1)C3c1ccco1)C2=O` (stereo not drawn) showed a viability of 95.6%. `COc1cc(CN2CC3CC(C2)c2cccc(=O)n2C3)cc(OC)c1OC` (stereo not drawn) showed a viability of 104%.

Assay: growth suppression of PTEN-deleted HCT116, pilot screen, cell-based, HCT116 clonal line, CellTiter-Glo (AID 824);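 further: 0% = 20 µM Hyamine control and 100% = vehicle cell control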
Details: 60 h, at 10 µM, stronger effect = lower value
In the case of `COc1ccccc1N=Cc1c(O)n(C)c(=O)n(C)c1=O`, the viability is reported as 99.6%. For `COc1ccc(N2C(=O)CC(N3CC=C(c4ccccc4)CC3)C2=O)cc1` (stereo not drawn), the viability was 103%. `Cc1ccc2occ(CN3CC4CC(C3)c3cccc(=O)n3C4)c(=O)c2c1` (stereo not drawn) gave a viability of 90.8%. In the case of `Cc1cc(OCC(=O)OC(C)(C)C)c2c3c(c(=O)oc2c1)CCC3`, the viability is reported as 85.6%. `O=C(c1ccccc1)c1cn(CC(=O)N2CCCC2)c2ccccc12` gave a viability of 92%. `CC12CN3CC(C)(CN(C1)P3(=O)Oc1ccccc1)C2=O` (stereo not drawn) gave a viability of 97.9%. `COc1ccc(C2C(C(=O)N3CCC4(CC3)OCCO4)c3cc(OC)c(OC)cc3C(=O)N2C)cc1` (stereo not drawn) gave a viability of 99.4%. Work on `c1ccc2sc(C3CCCNC3)nc2c1` (stereo not drawn) yielded a viability of 97.4%. `CCOC(=O)C1CCN(/C=C2/C(=O)NC(=O)N(c3ccc(OCC)cc3)C2=O)CC1` gave a viability of 97.5%. Compound `c1cncc(C2CCCCN2Cc2ccc3c(c2)OCO3)c1` (stereo not drawn) has a viability of 94.3%. Compound `COc1cc2c(cc1OC)-c1c(OC)c(OC)cc3c1C(C2)N(C)CC3` (stereo not drawn) has a viability of 61.6%. `O=C(O)c1cc2ccccc2oc1=O` gave a viability of 99.6%. Compound `O=c1c2ccccc2nc(-c2ccco2)n1-c1ccccn1` has a viability of 95.2%. Work on `Cc1cccnc1-n1c(-c2ccco2)nc2ccccc2c1=O` yielded a viability of 101%. With `Nc1ccc(S(=O)(=O)N2CC3CC(C2)c2cccc(=O)n2C3)cc1` (stereo not drawn) the viability was 100%. For `O=C(CN1CC(c2ccccc2)CC1=O)Nc1cccc(F)c1` (stereo not drawn), the viability was 96.5%. Compound `CN(C)C1(c2nnnn2-c2ccc(Cl)cc2)CCCCC1` has a viability of 76.3%. For `O=c1cccc2n1CC1CC2CN(Cc2ccc3c(c2)OCO3)C1` (stereo not drawn), the viability was 94.6%. `O=C(Nc1ccccc1OC(=O)N1CCCCC1)N1CCCCC1` gave a viability of 100%. Work on `CCOC(=O)c1c(C)n(Cc2ccco2)c2ccc(OC)cc12` yielded a viability of 85.8%. Compound `Cc1cc(Br)ccc1N1C(=O)CC(=O)NC1=O` has a viability of 95.3%. Work on `O=C(O)C1CN2CCC1CC2` (stereo not drawn) yielded a viability of 93.3%. With `O=C(Cc1ccccc1)Oc1cccc(N2C(=O)CCC2=O)c1` the viability was 94.8%. Work on `CCOc1ccc(-n2c(CC)nc3ccccc3c2=O)cc1` yielded a viability of 89.8%. Compound `CCOc1ccccc1C1SCC(=O)Nc2c1c(=O)[nH]n2C(CC)CC` (stereo not drawn) has a viability of 93.3%. `C=Cn1ccnc1P(=S)(c1ccn(C)c1)c1nccn1C=C` gave a viability of 99.2%. In the case of `O=c1cccc2n1CC1CC2CN(C(c2ccccc2)c2sc3ncnn3c2O)C1` (stereo not drawn), the viability is reported as 96.8%. `O=c1c2ccccc2nc(-c2cccs2)n1-c1cnccn1` showed a viability of 96.3%. For `C=Cn1ccnc1P(=S)(c1c(C)nn(-c2ccccc2)c1C)c1nccn1C=C`, the viability was 90.2%. Work on `O=C(CN1CC(c2ccccc2)CC1=O)Nc1ccc(F)cc1` (stereo not drawn) yielded a viability of 99.2%. `Cc1ccnc(-n2c(C)nc3ccccc3c2=O)c1` showed a viability of 90.7%. For `CCCCCn1c(=O)c(C(=O)Nc2ccncc2)c(O)c2ccccc21`, the viability was 9.96% (active). `C=Cn1ccnc1P(=S)(c1cc(N(CC)CC)ns1)c1nccn1C=C` showed a viability of 90.5%. Compound `O=C1CC(=O)N(c2ccc(Cl)cc2Cl)C(=O)N1` has a viability of 91.2%. Compound `COc1ccc(CC2C(=O)NC(=O)N(c3ccccc3)C2=O)c(OC)c1` (stereo not drawn) has a viability of 96.9%. `O=C(c1ccc2c(c1)OCO2)N1CCC2(CC1)OCCO2` showed a viability of 97.1%. `CCOC(=O)C1SC2(C(F)(F)C(F)F)CC1(O)c1c(c(OC)c3occc3c1OC)O2` (stereo not drawn) gave a viability of 86.9%. Work on `CN1CC=C(c2c[nH]c3ccccc23)CC1` yielded a viability of 92.5%. With `CC12CN3CC(C)(CN(C1)C3c1ccco1)C2=O` (stereo not drawn) the viability was 99.6%. Compound `COc1cc(CN2CC3CC(C2)c2cccc(=O)n2C3)cc(OC)c1OC` (stereo not drawn) has a viability of 109%.

Reference: PubChem BioAssay
